Measurements published in the supplement of paper PMC6555819.

Legend:
Assay in all cases: PBM binding z-score (relative to random genomic background probes); higher = stronger binding; sequences stand for … in GC…GCGATTGACAGCGTAGAATGAAGG
[1] = system: FXR:RXRa (NR concentration 270 nM, RXRa partner concentration 90 nM)
In short: (§1)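 For binding z-scores, the reference was random background probes on custom Agilent 4×180K protein-binding microarrays. These arrays were incubated 1 h with ligand-free nuclear receptor dimers in PBS pH 7.4, 2% milk, 0.02% Triton X-100, 1 mM DTT, 0.2 mg/mL BSA and 0.4 mg/ml salmon testes DNA. Fluorescence was scanned after antibody detection of each partner (one per run) and regression-normalized.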

[2] = system: LXRa:RXRa (NR concentration 270 nM, RXRa partner concentration 90 nM)
In short: as §1

[3] = system: LXRa homodimer (NR concentration 270 nM)
In short: as §1

[4] = system: LXRb:RXRa (NR concentration 270 nM, RXRa partner concentration 90 nM)
In short: as §1

[5] = system: LXRb homodimer (NR concentration 270 nM)
In short: as §1

[6] = system: PPARa:RXRa (NR concentration 270 nM, RXRa partner concentration 90 nM)
In short: as §1

[7] = system: PPARg:RXRa (NR concentration 180 nM, RXRa partner concentration 90 nM)
In short: as §1

[8] = system: PPARg:RXRa 270nM:90nM, anti-RXR (NR concentration 270 nM, RXRa partner concentration 90 nM)
In short: as §1

[9] = system: PPARg:RXRa 30nM:10nM, anti-RXR (NR concentration 30 nM, RXRa partner concentration 10 nM)
In short: as §1

[10] = system: PPARg:RXRa 90nM:30nM, anti-RXR (NR concentration 90 nM, RXRa partner concentration 30 nM)
In short: as §1

Row | Sequence | PBM binding z-score [1] | PBM binding z-score [2] | PBM binding z-score [3] | PBM binding z-score [4] | PBM binding z-score [5] | PBM binding z-score [6] | PBM binding z-score [7] | PBM binding z-score [8] | PBM binding z-score [9] | PBM binding z-score [10]
1 | ACAGACAGGTGAGTGAAGGCAACTCAGCTGGACG | -0.0161 | -0.412 | -0.593 | -0.733 | -0.607 | -0.0544 | 0.543 | -0.0793 | -0.458 | -0.591
2 | TCGAGTAGGTTACCAATGGGGTATTCAGCTTTCT | 0.116 | 0.749 | -0.345 | 0.847 | -0.514 | 0.988 | 0.229 | 1.14 | 1.34 | 1.28
3 | ATTCGGAGGACAAAGGTCAGAGCTACGCCAGTGA | 4.05 | 4.26 | 1.79 | 3.52 | 0.763 | 4.9 | 7.69 | 6.94 | 7.1 | 7.23
4 | TCTAGTAGGTTACCAATGGGGCATTCAGCTTTCT | 0.412 | 1.74 | -0.049 | 1.37 | 0.0938 | 2.14 | 2.38 | 2.93 | 3.2 | 2.81
5 | CGTCCAAGGTCAATGCTAGGTCAGTGAAAGCATT | 6.67 | 5.72 | 2.67 | 3.98 | 0.958 | 5.11 | 4.02 | 4.74 | 1.16 | 3.17
6 | ATCGAAATGTCGACGAGGTGAGTATACACCGTTT | -0.0573 | -0.263 | -0.442 | -0.0135 | -0.0075 | 0.206 | 0.897 | -0.108 | 0.151 | -0.0963
7 | AATACAGGGTCACTAGGCCAGGGTAGGTACGAAT | 5.78 | 4.57 | 1.02 | 3.79 | 0.895 | 5.76 | 7.68 | 6.2 | 3.37 | 5.35
8 | CCTACTGGGCCATTCAGACGTCATTGATCATATG | -0.301 | -0.532 | -0.873 | -0.449 | -0.437 | 0.168 | 0.616 | 0.206 | 0.0211 | 0.147
9 | TCTTTTAGATCAAGCAGGTTAAGAAAGCCTGAGT | 0.715 | 0.67 | -0.177 | 0.588 | 0.409 | 1.02 | -0.669 | 1.68 | 3.39 | 2.56
10 | CAAACTAGGTCACAGAGGTCCAAGTCCGTGCGTA | 4.06 | 3.27 | 0.422 | 2.32 | 0.233 | 5.18 | 8.72 | 7.58 | 5.04 | 7.32
11 | TCTTGTAAATCAGCAGGTTAAGAAAGCTGGCCAA | 0.256 | 0.519 | -0.233 | 0.511 | -0.113 | 0.935 | -0.661 | 1.45 | 3.06 | 2.45
12 | TTACCAAGGTGAGCTGAGTTCGTTGATCCAACTC | 0.596 | 0.237 | -0.394 | -0.0256 | -1.28 | 0.596 | -0.321 | 0.146 | -0.237 | 0.19
13 | ACTCGGAGGAGAAAGGTCAGAGCTACGCCAGTGA | 2.6 | 3.16 | 0.746 | 2.72 | -0.215 | 3.8 | 3.76 | 4.3 | 2.61 | 4.29
14 | ATCTCTTGGTAAAAGTTCAGTGAATCCCGAGGAT | 0.493 | 1.23 | 1.42 | 0.868 | 1.09 | 1.58 | 1.87 | 4.15 | 1.88 | 3.88
15 | CCAGACAGGAGAGAAGGTAACTCAGCCTCGATTA | -0.282 | -0.227 | -0.0445 | 0.0989 | 0.0914 | -0.133 | 0.348 | -0.148 | 0.0221 | -0.398
16 | ACTATTAGTTGACTTAGTGCAACCGATACGACGC | -0.217 | -0.0103 | -0.0872 | -0.107 | 0.478 | -0.0535 | 0.743 | 0.105 | 0.433 | 0.153
17 | TCATATAGGTAACACAGGTGAAAGTCGGCATCTA | 1.43 | 1.43 | 0.437 | 1.22 | 0.437 | 2.4 | 2.36 | 3.3 | 4.15 | 3.83
18 | GCGACTGGGGCAAAGTAGGTTACCATAAGGTTGG | 0.147 | 0.172 | -0.28 | 0.557 | -0.493 | 2.29 | 2.59 | 3.18 | 0.758 | 2.3
19 | CTACCAAGGTGAACAAGTTCGTTGATTACTATTC | 0.442 | 0.532 | 0.164 | 0.939 | -0.333 | 1.49 | 0.367 | 0.665 | -0.0232 | 0.145
20 | GATACAGGGTCAAGGCAAGAGTACGCGTATTGAT | 6.93 | 4.47 | 0.251 | 3.95 | 0.189 | 6.03 | 6.09 | 5.4 | 2.18 | 4.16
21 | GCTCGGAGGTCAAGGTCAGAGCTTTGTCCGTAGA | 7.3 | 5.97 | 1.81 | 4.82 | 1.33 | 5.76 | 6.41 | 6.35 | 2.69 | 5.23
22 | CTACCAAGGTGAACAAGGTCGCTGATTACTATTC | 1.1 | 1.05 | -0.405 | 1.37 | -0.68 | 2.38 | 1.17 | 1.36 | -0.0103 | 0.78
23 | ATCTCTAAGTAAAGTTCAGTGAAAGATCGATAGA | 1.27 | 1.99 | 1.87 | 1.23 | 0.906 | 1.66 | 1.4 | 2.92 | 1.3 | 2.75
24 | TTGAGTAGGTTAGTCGGGGCATTCAGCCAACATA | 0.205 | 0.325 | 0.413 | 0.932 | 0.285 | 1.11 | 0.307 | 0.997 | 0.398 | 0.742
25 | CCTAGCAGACCAGGGTCACTCAAGCATTTCGCTT | 2.1 | 1.88 | -0.131 | 2.25 | -0.581 | 3.23 | 0.556 | 1.21 | -0.525 | 0.444
